Laboratory results from PubChem BioAssay (NCI).
Where “and” joins values, the source holds several entries; their conditions need not be identical. Equal values may be shown once. Compounds without any hit were thinned out: in the full panel of roughly 83,000, 20% have a hit.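 Values shown are percent growth following 48 h exposure of cells in 96-well plates to a single concentration of compound; below 10 was considered active.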 Calls of active or inactive are those of the source.

What was measured:
Assay in all cases: NCI-60 one-dose screen, 48 h (100 = growth as untreated, 0 = no growth, -100 = all killed)
[1] = test system: MCF7 breast
[2] = test system: KM12 colon; settings: 10 µM unless noted
[3] = test system: BT-549 breast; settings: 10 µM unless noted
[4] = test system: MDA-MB-435 melanoma; settings: 10 µM unless noted
[5] = test system: SW-620 colon; settings: 10 µM unless noted
[6] = test system: HCT-116 colon; settings: 10 µM unless noted
[7] = test system: HCC-2998 colon; settings: 10 µM unless noted

Measured: growth

c1ccc2c(c1)[nH]c1c2cc[n+]2cc3c(cc12)CCCC3
active: [1]; 10 µM -13.9% | [1]; 100 µM -78.5% and -87.5%
inactive: [2] 26.4%

CN1CCN(CC(=O)Nc2nc3c(s2)Nc2cc(Cl)c(Cl)cc2NC3=O)CC1
inactive: [3] 100% | [4] 107% | [5] 112% | [1]; 10 µM unless noted 104% | [6] 100% | [7] 110% | [2] 102%

CC(c1cc(Cl)ccc1O)c1cc(Cl)ccc1O
inactive: [3] 44.7% | [5] 30.6% | [1]; 10 µM unless noted 20.1% | [6] 15.2% | [7] 63% | [2] 31.8%
active: [4] -2.51%

O=C(/C=C/c1ccccc1Cl)c1ccc(O)cc1
active: [2] 6.77%
inactive: [3] 55.8% | [4] 25.1% | [5] 40.9% | [1]; 10 µM unless noted 15% | [6] 13.3% | [7] 113%

COc1ccc(C(=O)COc2cccc(/C=C3\Oc4ccc5ccccc5c4C3=O)c2)cc1
active: [3] -96.9%
inactive: [4] 94.7% | [5] 19% | [1]; 10 µM unless noted 10.1% | [6] 29% | [7] 60% | [2] 97.9%

COc1ccc2nccc(/C=C/c3ccnc4ccc(OC)cc34)c2c1
inactive: [3] 189% | [4] 111% | [5] 104% | [1]; 10 µM unless noted 88.1% | [6] 102% | [7] 96.5% | [2] 99.5%

CCC(=O)Nc1ccccc1C#C/C=C\C#Cc1ccccc1C(F)(F)F
inactive: [3] 39.9% | [5] 29.7% | [1]; 10 µM unless noted 33.2% | [6] 41% | [7] 70.6% | [2] 41.5%
active: [4] 0.785%

O=[N+]([O-])c1ccc(N/N=C\c2ccccc2[N+](=O)[O-])nc1
inactive: [3] 101% | [4] 107% | [5] 107% | [1]; 10 µM unless noted 88.8% | [6] 102% | [7] 107% | [2] 104%

Cc1[nH]n(C(N)=S)c(=O)c1N=Nc1ccc(F)c(Cl)c1
inactive: [3] 143% | [4] 107% | [5] 111% | [1]; 10 µM unless noted 103% | [6] 95.5% | [7] 95.7% | [2] 90%

COc1ccc(-c2nn(-c3cccc(Cl)c3)cc2C2CC(c3ccccc3)=NN2C(C)=O)cc1 (centres undefined)
inactive: [3] 74.7% | [4] 88.5% | [5] 73.6% | [1]; 10 µM unless noted 68% | [6] 60.9% | [7] 95.4%

CC(=O)c1ccc2c3c(n(C)c2c1)CCCC3
inactive: [3] 96.5% | [4] 97.8% | [5] 110% | [1]; 10 µM unless noted 95.9% | [6] 99.1% | [7] 93.7% | [2] 112%

Cc1cc(NC(=O)c2ccc(N)cc2)ccc1N=Nc1ccc2c(O)c(N=Nc3ccc(Cl)c(S(=O)(=O)O)c3)c(S(=O)(=O)O)cc2c1
inactive: [3] 102% | [4] 95.5% | [5] 92.6% | [1]; 10 µM unless noted 80.1% | [6] 71.5% | [7] 73.1% | [2] 90%

CCOC(=O)c1c(NC(=O)C2CCCCC2C(=O)O)sc2c1CCCC2 (centres undefined)
inactive: [3] 102% | [4] 97.4% | [5] 101% | [1]; 10 µM unless noted 98.1% | [6] 109% | [7] 110% | [2] 109%

CCC1=C(c2ccc(OC)cc2)C(C)(C)Oc2c1ccc(O)c2CN1CCCC1
active: [4] 2.88% | [5] 3.45% | [1]; 10 µM unless noted -73.1% | [6] -21.4% | [7] -89.7% | [2] -9.53%
inactive: [3] 40.9%

CCOC(=O)c1ccccc1OC(=O)NNc1ccccc1
inactive: [3] 48.3% | [4] 50% | [5] 45.6% | [1]; 10 µM unless noted 50.3% | [6] 70.8% | [7] 40%

Cc1cc(NCCCNc2ccnc3cc(Cl)ccc23)nc(N2CCN(C)CC2)n1
inactive: [3] 95.6% | [4] 46% | [5] 37.3% | [1]; 10 µM unless noted 33.1% | [6] 18.5% | [7] 48.9% | [2] 52.6%

CCCCCCCC/C=C/CCCCCCCC1=NC(C)(C)CN1CCO
inactive: [3] 78.1%
active: [4] -31.9% | [5] -66.3% | [1]; 10 µM unless noted -55.5% | [6] -68% | [7] -86.6% | [2] -68.5%

CCCCCCCC/C=C/CCCCCCCC1=NC(C)(C)CN1CC(C)O (centres undefined)
inactive: [3] 86.7% | [1]; 10 µM unless noted 17.1%
active: [4] 6% | [5] 6.69% | [6] -85% | [7] 0.965% | [2] 6.06%

Cc1ccc([N+](=O)[O-])cc1NC(=O)Nc1cccc(F)c1
inactive: [3] 92.7% | [4] 76.7% | [5] 99.7% | [1]; 10 µM unless noted 69.8% | [6] 44% | [7] 91.8% | [2] 80.9%

COc1ccccc1[C@H]1c2[nH]c3ccccc3c2C[C@H]2C(=O)N(CCCCCCC(=O)NO)CC(=O)N12
inactive: [3] 67.8% | [4] 45.4% | [5] 15.6% | [1]; 10 µM unless noted 37.7% | [6] 18.3% | [7] 38.9% | [2] 77.8%

CCN1C2=C(SC(=S)C1=C1SC(C(=O)OC)=C(C(=O)OC)S1)SC(=Nc1ccc(OC)cc1)C2=O
active: [3] -80.5% | [4] -40.3% | [5] -67.4% | [1]; 10 µM unless noted 4.13% | [6] -80% | [7] -66.3% | [2] -89.1%

N=C(N)/N=C(\CCc1nc2ccccc2[nH]1)c1nc2ccccc2[nH]1
inactive: [3] 104% | [4] 109% | [5] 104% | [1]; 10 µM unless noted 86.3% | [6] 102% | [7] 100% | [2] 103%

O=C(C(Br)Br)C(Br)C(Br)c1ccccc1 (centres undefined)
inactive: [3] 95.8% | [4] 82.3% | [1]; 10 µM unless noted 69.7% | [6] 24.7% | [7] 112% | [2] 102%
active: [5] -46.9%

Cc1cc(NC(=O)Nc2cc(Cl)ccc2C)no1
inactive: [3] 147% | [4] 110% | [5] 110% | [1]; 10 µM unless noted 84.4% | [6] 104% | [7] 99.3%

Clc1ccc2c(Nc3ccc4oc(NCCN5CCCC5)nc4c3)ccnc2c1
inactive: [3] 95.1% | [4] 101% | [5] 78.4% | [1]; 10 µM unless noted 68.9% | [6] 55.7% | [7] 76% | [2] 81.7%

CCC(C)CC(C)C(=O)c1c(O)ccn(OC)c1=O (centres undefined)
inactive: [3] 78.1% | [4] 73.6% | [5] 61.8% | [1]; 10 µM unless noted 74.3% | [6] 47.6% | [7] 95.7% | [2] 102%

O=C(Nc1cccc(C(F)(F)F)c1)Nc1ccc(OCc2nnc(-c3ccc(Cl)cc3)o2)c(F)c1
inactive: [3] 104% | [4] 83.2% | [5] 71.8% | [1]; 10 µM unless noted 53.6% | [6] 37.1% | [7] 72.1% | [2] 49.7%

Cn1cc(-c2csc(-c3cn(C)c4ncccc34)n2)c2cccnc21
inactive: [3] 93.6% | [4] 75.8% | [5] 92.4% | [1]; 10 µM unless noted 91.6% | [6] 95% | [7] 99.2% | [2] 96.4%

COc1ccc(/C=C2\COc3ccc(O)c(O)c3C2=O)cc1OC
active: [4] -0.882% | [5] 4.03% | [6] -24.8%
inactive: [3] 29.4% | [1]; 10 µM unless noted 13% | [7] 46.1% | [2] 10.4%

CCOc1nc(-c2ccccc2)cc2c(O)c(C(=O)n3nc(C)cc3C)[nH]c(=O)c12
inactive: [3] 99.9% | [4] 112% | [5] 115% | [1]; 10 µM unless noted 101% | [6] 101% | [7] 112% | [2] 106%

C[N+]1(CCc2ccccc2)CCC(CCC2CC[N+](C)(CCc3ccccc3)CC2)CC1 (centres undefined)
inactive: [3] 106% | [4] 104% | [5] 98.8% | [1]; 10 µM unless noted 98.6% | [6] 95.1% | [7] 101% | [2] 111%

O=C(/C=C/c1cc2ccccc2[nH]c1=O)c1ccc(O)cc1
active: [5] -10.8% | [2] -8.87%
inactive: [3] 28% | [4] 34.3% | [1]; 10 µM unless noted 14.7% | [6] 12.9% | [7] 93.1%

C[C@]12CC[C@@H]3c4ccc(O)c([N+](=O)[O-])c4CC[C@H]3[C@@H]1CC[C@@H]2NS(=O)(=O)c1cccc(Br)c1
inactive: [3] 29.3% | [4] 10.7% | [5] 44.5% | [1]; 10 µM unless noted 14.6% | [6] 21.8% | [7] 51.2% | [2] 17.4%

CCCc1cccc(CCC)c1O
inactive: [3] 117% | [4] 106% | [5] 104% | [1]; 10 µM unless noted 113% | [6] 115% | [7] 100%

Nc1nc(SCC2(CCl)COC2)c2[nH]cnc2n1
inactive: [3] 91.2% | [4] 107% | [5] 99.8% | [1]; 10 µM unless noted 86.4% | [6] 105% | [7] 97.7% | [2] 108%

O=C(Nc1ccc(Cl)cc1)Nc1ccc(Oc2nncc3ccccc23)cc1
active: [3] -10.3% | [4] -33.3% | [5] -30.1% | [6] -56.9% | [7] -42.2%
inactive: [1]; 10 µM unless noted 14.3%

COc1ccc2c(c1)nc(N)c1c3ccccc3cn21
inactive: [3] 88.4% | [5] 56.8% | [1]; 10 µM unless noted 44.8% | [6] 59.1% | [7] 103%
active: [4] 2.56%
